The values that follow come from PubChem BioAssay (NCATS).

Where “and” joins values, the source holds several entries; their conditions need not be identical. Identical values can stand only once. Inconclusive results are not listed. Calls of active or inactive are those of the source. Unless noted, the call rests on the fitted dose curve; in most records, active means well fitted activation curve with a large enough effect; inconclusive means small, poorly fitted or top-dose-only effect; inactive means flat fitted curve, though single readings scatter.

Assay [1] can be described thus: qHTS assay for small molecule agonists of the antioxidant response element (ARE) signaling pathway (AID 651741; active means well fitted activation curve with a large enough effect in the signal ratio; the % refers to the signal ratio; further: potency means the concentration at half of the fitted maximal effect; on activation: % of control where 0% means no effect). In short, it runs like this:
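Compounds in DMSO are pinned onto HepG2 ARE-bla cells (2,000/well) that were preincubated 5 h; plates stay 16 h at 37 C, then beta-lactamase activity is detected with LiveBLAzer B/G substrate by fluorescence.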

Assay [2] in a line: qHTS assay for small molecule activators of the nuclear factor-kappa B (NF-kB) signaling pathway (AID 651749; active means well fitted activation curve with a large enough effect in the signal ratio; the % refers to the signal ratio; further: series mostly up to about 77 µM; % of control where 0% means no effect). The conditions noted are these: NF-kB-bla ME-180 cells, beta-lactamase FRET ratio, 16 h; stronger effect = higher value. In a few lines: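 Screening used 2,000 ME-180 reporter cells per well exposed to pinned compound (23 nL) or DMSO; after 16 hr at 37C, beta-lactamase expression under NF-kB control was assessed through FRET.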
In general terms: In qHTS, concentration-response curves come from the screen itself.

The target in assay [3] is Tumor necrosis factor (Homo sapiens) (UniProt P01375). The experiment in a line: qHTS assay to identify small molecules that stimulate Tumor Necrosis Factor-alpha (TNF-alpha) secretion (AID 651757; active means well fitted curve in the direction sought with a large enough effect in the signal ratio; the % refers to the signal ratio; further: 0% is about no effect). In short, it runs like this:
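Read-out is HTRF, a TR-FRET sandwich of cryptate- and XL665-labeled anti-TNF-alpha antibodies detecting cytokine secreted by THP-1 cells. Cells had been incubated with test compounds at 37 C for 17 hrs beforehand.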

Assay [4] can be described thus: qHTS assay to identify small molecules that stimulate interleukin-8 (IL-8) secretion (AID 651758; active means well fitted activation curve with a large enough effect in the signal ratio; the % refers to the signal ratio; further: 0% is about no effect). In a few lines: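 THP-1, 2000 cells/well; cpd 16 h, 37 C; add cryptate + XL665 anti-IL-8 Abs; RT 1-3 h; TR-FRET read.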
A short description of assay [5]: qHTS assay for environmental chemicals that activate the Aryl hydrocarbon Receptor (AhR) signaling pathway (AID 651777). Further: % of control where 0% means no effect; nearly all actives have a fitted effect of over 15% in size. The note with it: 1A2-DRE human hepatoma cells, luciferase, 24 h; stronger effect = higher value. In a few lines: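 Human hepatoma 1A2-DRE cells stably carrying a DRE/CYP1A2 promoter–luciferase reporter, 1,200 cells/well, exposed to compound 24 hr at 37 C. Luciferase read by One-Glo luminescence after 30 min at room temperature; increased signal marks AhR activation.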

Assay [6] addresses Peroxisome proliferator-activated receptor alpha (Homo sapiens) (UniProt Q07869). The experiment in a line: qHTS assay for small molecule agonists of the peroxisome proliferator-activated receptor alpha (PPARalpha) signaling pathway (AID 651778). Further: % of control where 0% means no effect. The conditions noted are these: PathHunter PPARalpha complementation, chemiluminescence, 6 h; stronger effect = higher value. In short, it runs like this:
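Cells plated at 2,000/well and held overnight at 37 C, 5% CO2, then compound added by pin tool for 6 hr; after PathHunter detection reagent and 60 min at room temperature, chemiluminescence from enzyme complementation was read.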

Assay [7] is described as follows: S16 Schwann cell PMP22 intronic element beta-lactamase assay (AID 624044; calls by dose curve;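 further: 0% = DMSO and -100% = potassium clavulanate positive control; nearly all actives have a fitted effect of over 15% in size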). In short, it runs like this:
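Rat S16 Schwann cells with beta-Lac driven by a PMP22 intronic element, compound-treated 24 h at 37 °C. LiveBLAzer FRET B/G read: 460 nm normalized to potassium clavulanate vs DMSO; 535 nm FRET as viability; concentration-effect curves classified.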

Assay [8] is described as follows: qHTS assay for small molecule activators of the p53 signaling pathway (AID 651743; active means well fitted activation curve with a large enough effect in the signal ratio, not every such curve was filed as active; the % refers to the signal ratio; further: series mostly up to about 92 µM; % of control where 0% means no effect). The conditions noted are these: HCT-116 p53RE-bla, beta-lactamase FRET ratio, 16 h; stronger effect = higher value. In a few lines:
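Cell-based beta-lactamase reporter (p53 response elements, HCT-116 background). After a 5-hour preincubation, cells received compound for 16 hours at 37 C; substrate development ran 2 hours at room temperature.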

Assay [9] in a line: qHTS assay for small molecule disruptors of the mitochondrial membrane potential - 1 hr assay (AID 651754; calls by dose curve; further: on the % scale 0 is the no-effect control and ±100 the full control effect; nearly all actives have a fitted effect of over 35% in size). In short, it runs like this: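 HepG2, 2,000 cells/well, overnight attachment; cpd or DMSO 1 hr, 37C/5% CO2; Mito-MPS dye 30 min, 37C; fluorescence monomer (490/535) and aggregate (540/590).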
Assay [10] in a line: qHTS assay for small molecule disruptors of the mitochondrial membrane potential - 5 hr assay (AID 651755; calls by dose curve; further: on the % scale 0 is the no-effect control and ±100 the full control effect; nearly all actives have a fitted effect of over 40% in size). In short, it runs like this: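 HepG2 cells, attached overnight at 37C, were exposed to compound or DMSO for 5 hr at 37C, 5% CO2. Mito-MPS dye was then added for 30 min, and fluorescence read at 490/535 nm (monomers) and 540/590 nm (aggregates).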

Peroxisome proliferator-activated receptor alpha (Homo sapiens), sequence (Q07869 whole entry, looked up): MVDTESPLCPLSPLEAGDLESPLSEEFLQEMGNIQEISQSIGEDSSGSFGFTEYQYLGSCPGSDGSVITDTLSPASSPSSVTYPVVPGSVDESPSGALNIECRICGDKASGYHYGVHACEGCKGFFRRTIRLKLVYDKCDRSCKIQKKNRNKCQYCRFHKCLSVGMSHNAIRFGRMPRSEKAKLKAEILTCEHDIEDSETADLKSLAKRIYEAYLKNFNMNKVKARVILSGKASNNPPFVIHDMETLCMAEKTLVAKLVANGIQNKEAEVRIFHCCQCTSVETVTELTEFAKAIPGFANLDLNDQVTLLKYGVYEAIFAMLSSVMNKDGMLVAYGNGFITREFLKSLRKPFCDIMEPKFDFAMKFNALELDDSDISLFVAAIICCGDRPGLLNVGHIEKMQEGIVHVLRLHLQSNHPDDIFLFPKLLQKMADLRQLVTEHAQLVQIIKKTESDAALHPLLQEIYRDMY
Tumor necrosis factor (Homo sapiens), sequence (P01375 whole entry, looked up): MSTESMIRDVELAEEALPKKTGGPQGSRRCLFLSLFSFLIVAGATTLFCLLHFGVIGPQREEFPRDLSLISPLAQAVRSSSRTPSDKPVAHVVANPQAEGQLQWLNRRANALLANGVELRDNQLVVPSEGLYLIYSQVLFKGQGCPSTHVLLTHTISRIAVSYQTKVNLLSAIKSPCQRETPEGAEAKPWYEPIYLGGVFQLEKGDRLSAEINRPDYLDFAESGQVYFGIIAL

With `CC(=O)OCC(COC(C)=O)OC(C)=O`, the Potency result in assay [1] is “inactive”. Also, the activation in assay [2] was 0.2% (inactive) and 0.487% (inactive); in [5], 1.18% (inactive) and -0.878% (inactive). Also, the result in assay [3] and in assay [4] was inactive. Also, the max response in [6] was 0.869% (inactive) and -1.48% (inactive).
Consider `COC(=O)c1ccc(O)cc1`, for which the Potency in assay [1] was 19.3 µM (active). The activation in assay [2] was -2.57% (inactive); in assay [5], 7.25% (inactive). Besides, the max response in [6] was -1.49% (inactive).
Consider `O=C1C(c2[nH]c3ccccc3c2O)=Nc2ccccc21`, for which the molecule was classed as inactive in assay [7] and in assay [3]. Besides, in assay [1], the Potency was 47.3 µM (active). For the same molecule, the activation in [8] was -4.39% (inactive); in assay [2], -0.0626% (inactive). In assay [6], the max response was -5.35% (inactive).
In the case of `CC1CC(OC(=O)c2ccccc2O)CC(C)(C)C1` (centres undefined), the outcome in assay [7] and in assay [3] was inactive. For the same molecule, the activation was -6.41% (inactive) in assay [8], -1.08% (inactive) in assay [2] and 2.34% (inactive) in assay [5]. For the same molecule, the Potency entry in assay [9] and in assay [10] was “inactive” throughout. Besides, the max response in assay [6] is -1.84% (inactive).
On to `CC(C)=CCC/C(C)=C/CO`, for which, in [7], the molecule was called inactive. The Potency result in assay [1] was “inactive”. Further, the activation in assay [8] was -2.29% (inactive); in assay [2], -0.602% (inactive); in [5], -0.426% (inactive). Moreover, the max response in assay [6] is -2.93% (inactive).
`CC(=O)Nc1cccc(O)c1`: in assay [1], the Potency entry was “inactive”. In addition, the values for the activation in assay [8], in [2] and in [5] were -0.0293% (inactive), 0.693% (inactive) and 2.7% (inactive), respectively. In addition, the call in assay [3] was inactive. The max response in assay [6] was -0.0766% (inactive).
For the molecule `C=CCNC(N)=S`, the Potency entry in assay [1] was “inactive”. The activation in assay [8] was -1.91% (inactive); in assay [2], -0.527% (inactive); in assay [5] it was 0.627% (inactive). Moreover, the molecule was called inactive in assay [3] and in assay [4]. The max response in [6] was -1.33% (inactive).
`Nc1ccc(S(=O)(=O)c2ccc(N)cc2)cc1`: the call in [7] was inactive. The Potency result in assay [1], in [9] and in [10] was “inactive” in each case. For the same molecule, the activation in assay [8] was -4.8% (inactive) and 0.655% (inactive); in assay [2] it was 2.3% (inactive) and -6.03% (inactive); in assay [5], -1.52% (inactive) and 0.0487% (inactive). In addition, in [6], the max response was -8.33% (inactive) and -0.873% (inactive).
Regarding `CC(=O)Nc1ccccc1`, the activation in assay [2] is -0.999% (inactive); in assay [5], -1.4% (inactive). Also, the molecule was called inactive in assay [3]. For the same molecule, in [6], the max response is -5.14% (inactive).
Consider `Cc1c(C(=O)NCCO)[n+](=O)c2ccccc2n1[O-]`, for which the activation is 3.58% (inactive) in [8], -3.75% (inactive) in [2] and -0.247% (inactive) in assay [5]. Moreover, the max response in assay [6] is -1.31% (inactive).
On to `CCN(CC)C(=O)c1cccc(C)c1`, for which the result in [7], in assay [3] and in assay [4] was inactive. Also, the Potency entry in [1] and in [10] was “inactive” throughout. Further, in [5], the activation is -1.83% (inactive) and 2% (inactive). In addition, the max response in assay [6] was -2.42% (inactive) and -0.716% (inactive).
As to `Cc1c(N(C)C)c(=O)n(-c2ccccc2)n1C`, the call in assay [7] and in [3] was inactive. Besides, the Potency result in assay [1], in [9] and in assay [10] was “inactive” in each case. In addition, the activation is 1.01% (inactive) and 2.73% (inactive) in assay [2]; -1.03% (inactive) and 1.07% (inactive) in assay [5]. For the same molecule, the max response in assay [6] was -3.72% (inactive) and 2.35% (inactive).
